Assay outcomes deposited in PubChem BioAssay by Johns Hopkins Ion Channel Center.
KCNQ2 pot = KCNQ2 (rat) channel potentiation. O88943. CHO-K1 KCNQ2, FluxOR thallium flux fluorescence; hits give high values. B-score at 10 µM. 310,000 compounds, 0.54% hits;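 active = fluorescence ratio B-score at least 3 SD of library B-scores, with initial fluorescence B-score within 3 of them, cut at about 5.3 in these data; same plate scores as AID 2156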;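 also: B-score of peak minus minimum over baseline fluorescence ratio after K+ and Tl+ stimulus; positive B-score means potentiation of KCNQ2 with more thallium influx and brighter signal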
Target sequence (O88943 whole entry, looked up): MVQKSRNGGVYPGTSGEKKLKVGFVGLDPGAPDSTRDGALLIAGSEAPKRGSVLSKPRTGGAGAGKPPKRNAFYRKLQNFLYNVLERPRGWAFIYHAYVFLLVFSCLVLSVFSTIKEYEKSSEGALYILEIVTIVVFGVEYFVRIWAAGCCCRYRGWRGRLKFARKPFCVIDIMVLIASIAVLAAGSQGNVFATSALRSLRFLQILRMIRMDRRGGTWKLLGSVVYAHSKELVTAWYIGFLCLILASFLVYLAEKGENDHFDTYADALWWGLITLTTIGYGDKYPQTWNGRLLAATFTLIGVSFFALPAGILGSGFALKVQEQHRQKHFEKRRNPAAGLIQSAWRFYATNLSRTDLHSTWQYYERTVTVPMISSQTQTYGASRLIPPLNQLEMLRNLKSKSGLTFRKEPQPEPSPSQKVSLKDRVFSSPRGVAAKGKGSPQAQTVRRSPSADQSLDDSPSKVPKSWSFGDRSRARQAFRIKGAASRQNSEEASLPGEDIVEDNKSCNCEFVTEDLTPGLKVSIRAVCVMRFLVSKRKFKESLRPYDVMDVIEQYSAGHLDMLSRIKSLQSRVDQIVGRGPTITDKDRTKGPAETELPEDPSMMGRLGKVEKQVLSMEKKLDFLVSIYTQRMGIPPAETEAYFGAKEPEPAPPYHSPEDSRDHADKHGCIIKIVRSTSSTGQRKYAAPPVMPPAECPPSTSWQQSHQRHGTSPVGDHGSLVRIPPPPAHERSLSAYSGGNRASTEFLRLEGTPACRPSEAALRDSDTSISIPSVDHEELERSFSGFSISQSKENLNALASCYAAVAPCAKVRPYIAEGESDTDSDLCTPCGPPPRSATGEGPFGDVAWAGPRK
KCNQ2 block = inhibitors of rat KCNQ2 potassium channel. AID 2156. B-score at 10 µM. CHO-K1 KCNQ2, FluxOR thallium flux, 20 min; hits give low values. 310,000 compounds, 1.1% hits. O88943;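 active = fluorescence ratio B-score at most minus 3 library SDs, with starting brightness B-score within 2 library SDs, cut at about -5.5 in these data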
KCNQ2 block conf = rat KCNQ2 channel inhibition, confirmatory screen; shares compounds with KCNQ2 block; KCNQ2-expressing cells, thallium flux; hits give low values; activity change, negative = inhibition, % at 10 µM; 1,000 compounds, 57% hits; AID 493025
KCNQ1 spec = human KCNQ1 activity in KCNQ2 inhibitor specificity screen; shares compounds with KCNQ2 block; KCNQ1-expressing cells, FluxOR thallium flux fluorescence; hits give low values; activity change, negative = inhibition, % at 10 µM; 1,000 compounds, 15% hits;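 active = activity change at least 3 SD of negative controls below their mean in both duplicate wells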;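 also: CHO cells stably transfected with KCNQ1 and depolarized by potassium stimulus; peak minus minimum fluorescence over baseline after thallium addition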
CHO parental ctr = KCNQ2 inhibitor counter-screen hit in parental CHO cells. shares compounds with KCNQ2 block. thallium flux counter-screen; hits give low values. activity change, % at 10 µM. 1,000 compounds, 14% hits. AID 493029
KCNQ2 inh confirm = blocks rat KCNQ2 current in automated patch clamp | shares compounds with KCNQ2 block | KCNQ2-expressing cells | calls only at 10 µM | 550 compounds, 49% hits | AID 588531
Large screens that a line does not name were inactive (follow-up assays come after a bar, where shown). In the library only some 1.6% were active in any assay of this set; here they are far more common. Unless noted, no rule for the calls is given here.

CN1/C(=C\C(=O)Nc2cccc(Cl)c2)C(C)(C)c2ccccc21	KCNQ2 block -7.1 | KCNQ2 block conf -20% | KCNQ1 spec inactive | CHO parental ctr inactive | KCNQ2 inh confirm inactive
Cn1c2ccccc2c(=O)c2cc(C#CC3(O)CCCCC3)ccc21	none
CCN1CCN(c2oc(COc3ccc(-c4ccccc4)cc3)nc2C#N)CC1	none (no result: KCNQ2 pot)
CCn1c(SCC(O)c2ccccc2)nnc1-c1ccccc1 (centres undefined)	none
COCCn1cnc2c(c1=O)c1nc3ccccc3nc1n2/N=C/c1cccc(OC)c1	none (no result: KCNQ2 pot)
CC1(C)CC2CC(C)(CN2C(=O)COC(=O)CNC(=O)c2ccc(Cl)c(Cl)c2)C1 (centres undefined)	none (no result: KCNQ2 pot)
O=c1cc(CSCc2ccc(Cl)cc2)[nH]c(=O)[nH]1	none (no result: KCNQ2 pot)
CCOCCCn1c(C)nc2c(c1=O)c1nc3ccccc3nc1n2-c1ccc(C)cc1	none (no result: KCNQ2 pot)
CCc1nc2ccccc2c(C(=O)Nc2cc(C)ccc2C)c1C	KCNQ2 block -7.5 | KCNQ2 block conf inactive | KCNQ1 spec inactive | CHO parental ctr inactive
Cc1ccc(NC(=S)N(C)C(c2ccccc2)c2ccccc2)cc1C	KCNQ2 block -8.36 | KCNQ2 block conf -25.0% | KCNQ1 spec inactive | CHO parental ctr inactive | KCNQ2 inh confirm inactive
COc1ccc(S(=O)(=O)N2CCC(C(=O)NC3CCCCC3)CC2)cc1OC	none (no result: KCNQ2 pot)
Cc1ccc(C(c2nnnn2C2CCCCC2)N(C)C2CCCCC2)cc1 (centres undefined)	KCNQ2 block -8.3 | KCNQ2 block conf inactive | KCNQ1 spec inactive | CHO parental ctr inactive
CN(C)S(=O)(=O)c1ccc(N2CCCC2)c(C(=O)Nc2ccc(C(N)=O)cc2)c1	none (no result: KCNQ2 pot)
CCc1ccc2c(CN3CCC(C(=O)OC)CC3)cc(=O)oc2c1	none (no result: KCNQ2 pot)
O=C(O)c1c2c(nc3ccccc13)/C(=C/c1ccccc1[N+](=O)[O-])CCC2	none (no result: KCNQ2 pot)
CC(OC(=O)CCCC(=O)Nc1ccccc1)C(=O)c1ccccc1 (centres undefined)	none
CCN(CCNC(=O)C1CCN(Cc2nc(-c3cccc(Cl)c3)oc2C)CC1)c1ccccc1	KCNQ2 block -12 | KCNQ2 block conf -26% | KCNQ1 spec inactive | CHO parental ctr inactive | KCNQ2 inh confirm inactive
CN(C)c1nc(NCc2ccccc2)nc(N/N=C/c2ccc(Cl)cc2Cl)n1	KCNQ2 block -8.81 | KCNQ2 block conf inactive | KCNQ1 spec inactive | CHO parental ctr inactive
COc1cc2cc(C(c3nnnn3Cc3ccc(F)cc3)N3CCCCCC3)c(=O)[nH]c2cc1OC (centres undefined)	KCNQ2 block -7.7 | KCNQ2 block conf -28% | KCNQ1 spec inactive | CHO parental ctr inactive | KCNQ2 inh confirm active
C=CCn1c(=O)c(C(=O)NC(C)c2ccccc2)c(O)c2ccccc21 (centres undefined)	KCNQ2 block -8.2 | KCNQ2 block conf -30% | KCNQ1 spec inactive | CHO parental ctr inactive | KCNQ2 inh confirm inactive
O=C(CN(Cc1ccccc1F)S(=O)(=O)c1ccc(Cl)cc1)NCCC1=CCCCC1	none (no result: KCNQ2 pot)
O=C(Nc1cccc(C(F)(F)F)c1)c1cccnc1N1CCN(CCO)CC1	none (no result: KCNQ2 pot)
COc1ccccc1NC(=O)c1cc(-c2cc(OC)c(OC)c(OC)c2)nc2ccccc12	KCNQ2 block -8.9 | KCNQ2 block conf inactive | KCNQ1 spec inactive | CHO parental ctr inactive
CCC(CC)C(=O)N(CCc1ccc(OC)cc1)Cc1nc2ccccc2c(=O)[nH]1	KCNQ2 block -9.5 | KCNQ2 block conf -30% | KCNQ1 spec inactive | CHO parental ctr inactive | KCNQ2 inh confirm active
CSCCC(NC(=O)c1ccc(Cl)cc1)C(=O)OCC(=O)Nc1cc(Cl)ccc1C (centres undefined)	KCNQ2 block -6.8 | KCNQ2 block conf -26% | KCNQ1 spec inactive | CHO parental ctr inactive | KCNQ2 inh confirm active
NC(CCCCCP(=O)(c1ccccc1)c1ccccc1)C(=O)O (centres undefined)	none
CCN(CC)CCC(c1ccc2c(c1)OCO2)c1c(O)cc(OC)cc1OC (centres undefined)	none
CC(Oc1cccc(Cl)c1)C(=O)Nc1ccccc1N1CCCCC1 (centres undefined)	KCNQ2 block -7.09 | KCNQ2 block conf inactive | KCNQ1 spec inactive | CHO parental ctr inactive
O=C(Cc1ccccc1[N+](=O)[O-])NCCCN1CCOCC1	none (no result: KCNQ2 pot)
NS(=O)(=O)c1ccc(NC(=O)COC(=O)COc2ccc(Cl)cc2)cc1	none (no result: KCNQ2 pot)
O=C(NCCSCc1ccco1)c1ccc(=O)[nH]c1	none (no result: KCNQ2 pot)
O=C(COC(=O)c1ccccc1[N+](=O)[O-])Nc1cccnc1Cl	none
O=C(CCS(=O)(=O)c1ccccc1)NC1CCCCC1	none
Cc1cc(C)n(-c2nc3ccccc3nc2N2CCN(C(=O)c3ccc(Cl)cc3)CC2)n1	KCNQ2 block -8.4 | KCNQ2 block conf -32% | KCNQ1 spec -30% | CHO parental ctr -24% | KCNQ2 inh confirm active
COc1ccccc1N1CCN(C(=O)c2c(C)cc(=O)oc2C)CC1	none
O=C(Nc1cccc(-c2csc(Nc3cccc(C(F)(F)F)c3)n2)c1)c1ccccc1	none
CCc1nc(SCC(=O)Nc2cc(C)ccc2OC)c2c(C)c(C)sc2n1	KCNQ2 block -6.8 | KCNQ2 block conf inactive | KCNQ1 spec inactive | CHO parental ctr inactive
COc1cc(/C=C2\SC(=S)N(NC(=O)c3ccccc3O)C2=O)ccc1O	none (no result: KCNQ2 pot)
CC(=O)Nc1ccc(OCC(O)Cn2cncn2)cc1 (centres undefined)	none
O=c1cc(CN2CCc3ccccc32)c2ccc(O)cc2o1	none (no result: KCNQ2 pot)
CCN(CC)C(=O)c1cc2c(=O)c3cc(Cl)ccc3oc2nc1C	KCNQ2 block -7.4 | KCNQ2 block conf -28% | KCNQ1 spec inactive | CHO parental ctr inactive | KCNQ2 inh confirm active
CCOC(=O)C1=C(C)N=c2s/c(=C/c3cccc(OCC(=O)O)c3)c(=O)n2C1c1ccc(F)cc1 (centres undefined)	none
Cc1cccc(OCC(=O)NCCNC(=O)c2ccco2)c1	none
CCOCC(=O)Nc1c(C(=O)N2CCN(c3ncccn3)CC2)oc2ccccc12	none
COC(=O)c1c(C(=O)OC)c(-c2cccc(Cl)c2)n2c1CS(=O)C2 (centres undefined)	none (no result: KCNQ2 pot)
CC(=O)Oc1c(Cl)cc(N(C(C)=O)S(=O)(=O)c2ccccc2)c2ccccc12	none (no result: KCNQ2 pot)
CCc1ccc(NC(=O)c2ccc(F)c(S(=O)(=O)N(CC)c3ccccc3)c2)cc1	none (no result: KCNQ2 pot)
CCOc1ccc(C(C)=O)cc1COC(=O)CCc1cc(OC)c(OC)c(OC)c1	none
COc1ccc(-c2[nH]ncc2-c2cnn(-c3ccccc3)c2)c(O)c1	KCNQ2 block -7.7 | KCNQ2 block conf inactive | KCNQ1 spec inactive | CHO parental ctr inactive
O=C(NCC(=O)N1CCCC(C(F)(F)F)C1)c1ccc2ccccc2c1 (centres undefined)	KCNQ2 block -6.9 | KCNQ2 block conf inactive | KCNQ1 spec inactive | CHO parental ctr inactive
O=C(NNC(=O)C1CC(c2cccs2)=NO1)Nc1ccccc1 (centres undefined)	none
